{
  "source": "PubChem BioAssay (Tox21)",
  "note": "Active and inactive are the calls of the source. A call without a number means that no potency is given here. Calls follow the shape of the dose curve; as a rule, active = well fitted activation curve with a large enough effect in the repeat runs; inconclusive = weak or mixed curves; inactive = flat fitted curve, though single readings scatter.",
  "data": [
    {"assay": "Caspase-3/7 induction in CHO-K1 cells by small molecules, qHTS assay (AID 1346980); also: nearly all actives have a fitted effect of over 15% in size", "settings": "CHO-K1 caspase-3/7 induction, Caspase-Glo luminescence, 17 h; series mostly up to 92.4 µM", "description": "National Center for Advancing Translational Sciences [NCATS]\nNIH Chemical Genomics Center [NCGC]\nU.S. Environmental Protection Agency [EPA]\nNational Institutes of Environmental Health Sciences [NIEHS]\nNational Toxicology Program [NTP]\nApoptosis is a process of programmed cell death and plays a central role in the development of multicellular organisms. It is a highly regulated process and induces cell death by activating caspases, which are the members of cysteine aspartic acid-specific protease (caspase) family. Caspases involved in apoptosis are classified by their mechanism of action as initiator caspases (caspase-2, -8, -9 and -10) and executioner caspases (caspase-3, -6, and -7). Inhibition of apoptosis results in number of cancers, autoimmune diseases, inflammatory diseases and viral infection. To identify small molecule compounds that induce apoptosis, a homogeneous, luminescent Caspase-Glo 3/7 assay was used. Wild type CHO-K1 cells were used to screen Tox21 libraries for identifying caspase-3/7 activity inducers.\nCHO-K1 cells were dispensed at 1,500 per well in 5uL of culture medium into white solid bottom 1536-well plates (Corning Life Sciences, Corning, NY) using a Multidrop Combi (Thermo Scientific, Waltham, MA) dispenser. The assay plates were incubated at 37 C and 5% CO2 for 5hr, and then 23nL of compounds dissolved in DMSO and positive control were transferred using a Pintool station (Wako, San Diego, CA). The assay plates were incubated at 37C and 5% CO2 for 17hr. For caspase-3/7 activity read, 4uL of Caspase-Glo 3/7 reagent (Promega Corporation, Madison, WI) was added to each well of the assay plates using Flying Reagent Dispenser (FRD, Aurora Discovery, San Diego, CA) and incubated the assay plates at room temperature for 30min. The luminescence signal was quantified using a ViewLux plate reader (Perkin Elmer, Shelton, CT).", "values": [
      {"smiles": "COc1cccc(C(=O)NN(C(=O)c2cc(C)cc(C)c2)C(C)(C)C)c1C", "Potency": "inactive"},
      {"smiles": "CC1CCC(=O)O1", "note": "(stereo not given)", "Potency": "inactive"},
      {"smiles": "ClC(Cl)Br", "Potency": "inactive"},
      {"smiles": "C1CCC(C2CCCCC2)CC1", "Potency": "inactive"},
      {"smiles": "CCN(CC)C(=O)[C@@H]1C=C2c3cccc4[nH]cc(c34)C[C@H]2N(C)C1", "Potency": "inactive"},
      {"smiles": "C=C(C)CN(CC)c1c([N+](=O)[O-])cc(C(F)(F)F)cc1[N+](=O)[O-]", "Potency": "inactive"},
      {"smiles": "Cc1cc(C)nc(Nc2ccccc2)n1", "Potency": "inactive"},
      {"smiles": "c1ccc(N2CCNCC2)cc1", "Potency": "inactive"},
      {"smiles": "CCC(=O)C(CCN(C)C)(c1ccccc1)c1ccccc1", "Potency": "inactive"},
      {"smiles": "CCCCP(CCCC)CCCC", "Potency": "inactive"},
      {"smiles": "CC1CCCCC1NC(=O)Nc1ccccc1", "note": "(stereo not given)", "Potency": "inactive"},
      {"smiles": "O=C1OC(CCN2CCCCC2)OC1(c1ccccc1)c1ccccc1", "note": "(stereo not given)", "Potency": "inactive"},
      {"smiles": "COP(=S)(OC)Oc1c(Cl)cc(C)cc1Cl", "Potency": "inactive"},
      {"smiles": "Nc1ccccc1Cl", "Potency": "inactive"},
      {"smiles": "CCCCOC(=O)c1ccccc1C(=O)O", "Potency": "inactive"},
      {"smiles": "COc1ccc2c(c1OC)CN1CCc3cc4c(cc3C1C2)OCO4", "note": "(stereo not given)", "Potency": "inactive"},
      {"smiles": "CCC/C(=N\\OCC)C1=C(O)CC(CC(C)SCC)CC1=O", "note": "(stereo not given)", "Potency": "inactive"},
      {"smiles": "c1cc2c(c(N3CCNCC3)c1)OCCO2", "Potency": "inactive"},
      {"smiles": "CCCCC(=O)Cl", "Potency": "inactive"},
      {"smiles": "C#CCN1C(=O)COc2cc(F)c(N3C(=O)C4=C(CCCC4)C3=O)cc21", "Potency": "inactive"},
      {"smiles": "CN(N=O)C(N)=O", "Potency": "inactive"},
      {"smiles": "CC(CCc1ccccc1)NC(C)C(O)c1ccc(O)cc1", "note": "(stereo not given)", "Potency": "inactive"},
      {"smiles": "O=C(O)c1cccc(Cl)c1", "Potency": "inactive"},
      {"smiles": "Cc1cc(C)c(C(=O)P(=O)(C(=O)c2c(C)cc(C)cc2C)c2ccccc2)c(C)c1", "Potency": "inactive"},
      {"smiles": "Nc1cc(Cl)ccc1O", "Potency": "inactive"},
      {"smiles": "O=C(O)c1ccc2[nH]cc(CCCCN3CC=C(c4ccccc4)CC3)c2c1", "Potency": "inactive"},
      {"smiles": "c1cc[c]([Hg][c]2ccccc2)cc1", "Potency": "inactive"},
      {"smiles": "O=C1CN2CCOC2(c2ccccc2Cl)c2cc(Cl)ccc2N1", "note": "(stereo not given)", "Potency": "inactive"},
      {"smiles": "Nc1cc2c3c(c1)C(c1ccccc1)=N[C@@H](NC(=O)c1cccnc1)C(=O)N3CC2", "Potency": "inactive"},
      {"smiles": "C[C@@H]1CN(C2CCC(C#N)(c3ccc(F)cc3)CC2)CC[C@]1(C(=O)O)c1ccccc1", "note": "(stereo not given in full)", "Potency": "inactive"},
      {"smiles": "Cc1cccc(C#N)c1", "Potency": "inactive"},
      {"smiles": "CC1(C(=O)Nc2ccc(O)c(Cl)c2Cl)CCCCC1", "Potency": "inactive"},
      {"smiles": "CCCSP(=S)(OCC)Oc1ccc(Cl)cc1Cl", "note": "(stereo not given)", "Potency": "inactive"},
      {"smiles": "OC(c1ccccc1)(c1ccccc1)C1CCNCC1", "Potency": "inactive"},
      {"smiles": "Cc1nnc2n1-c1sc(CCC(=O)N3CCOCC3)cc1C(c1ccccc1Cl)=NC2", "Potency": "inactive"},
      {"smiles": "CSc1nc(N=[N+]=[N-])nc(NC(C)C)n1", "Potency": "inactive"},
      {"smiles": "CC(C)NCC(O)c1ccc(N)c(C#N)c1", "note": "(stereo not given)", "Potency": "inactive"},
      {"smiles": "Cc1ncsc1CCCl", "Potency": "inactive"},
      {"smiles": "O=NN1CCCCC1", "Potency": "inactive"},
      {"smiles": "CCN(CC)c1nc(C)cc(OP(=S)(OC)OC)n1", "Potency": "inactive"}
    ]}
  ]
}
